Test [1] in a line: inhibitors of TNFa-induced NFkB p65 translocation, primary screen, imaging, HUVEC, MLSMR starter and 10KST1 sets (AID 438;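 active = inhibition above 20% together with a positive visual image hit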;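 also: compound added about 3h40 before a 20 min TNFalpha stimulation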;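 as to inhibition: signal is the nuclear over cytoplasmic p65 intensity ratio per well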). The following applies: HUVEC TNFa-induced p65 nuclear translocation; cell count: measured here: nuclei count (cytotoxicity indicator), at 2.08 µM; inhibition: at 2 µM, stronger effect = higher value, 0% TNFa-plus-vehicle, 100% no-TNFa wells.
A short description of test [2]: reduction of polyQ htt aggregates in cells – imaging, exon1htt(103Q)mCFP cells, high-content imaging, primary screen (AID 483;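 active = visual image review flags a hit and inhibition of aggregation exceeds 20%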;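 also: compound exposure lasted 3 days before fixation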;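 as to nuclei count: percent of the per-plate median nuclei count of sample wells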). The following applies: exon1htt(103Q)mCFP cell line, aggregate imaging, at 2 µM; inhibition of aggregation: stronger effect = higher value; nuclei count: measured here: cell count, toxicity.
Test [3] can be described thus: endothelial E-selectin expression blockers – imaging, HUVEC, immunofluorescence, MLSMR starter and 10KST1 sets, primary screen (AID 487;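 active = visually confirmed hit in the image check and inhibition above 20%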;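 as to inhibition: signal is fraction of cell area covered by stained E-selectin grains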;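 as to nuclei count: 100% = median nuclei count of all wells on the same plate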). The following applies: HUVEC TNFalpha-induced E-selectin immunofluorescence imaging, at 2 µM; inhibition: stronger effect = higher value; nuclei count: measured here: cell number, toxicity.
Test [4] concerns the target Voltage-gated potassium channel subunit beta-2 (Rattus norvegicus) (UniProt P62483). Kind of test: inhibitors of rat Kvbeta2 reductase activity – biochemical, NADPH fluorescence, primary screen (AID 622).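 Also: slope of raw intensity against log time taken from 70 to 1610 s.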 The following applies: recombinant KvBeta, 4-cyanobenzaldehyde reduction, at 10 µM, stronger effect = higher value.
The target is the same in test [5]. Put plainly: enhancers of rat Kvbeta2 NADPH turnover – biochemical, NADPH fluorescence, primary screen (AID 623;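 active = NADPH fluorescence slope more negative than the mean of all samples by about 3 SD, 99.7% confidence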;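 also: fluorescence intensity change per second fitted from 20 to 320 s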). The following applies: Recombinant KvBeta, NADPH fluorescence decrease slope, 10 min; at 10 µM; stronger effect = lower value.
Test [6] addresses Alpha-2C adrenergic receptor (Homo sapiens) (UniProt P18825). Put plainly: compounds altering alpha2C-coupled GIRK flux – cell-based, HEK293 alpha2C/GIRK1/2, thallium flux, primary screen (AID 624;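 active = fluorescence slope after compound addition differing from the mean of all screened samples at 99.7% confidence, in either direction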;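 also: slope of fluorescence ratio to pre-addition baseline per second over 15 to 24 s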). The following applies: thallium flux BTC fluorescence, at 10 µM, actives lie on both sides.
Test [7] can be described thus: blockers of RIG-like receptor reporter activation – cell-based, Sendai virus stimulus, luciferase, 10K MLSCN set, TLR/RLR signaling modifier project, primary screen (AID 602276;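 active = inhibition at or above 50% at 10 µM; inactive = inhibition below 50%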;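 also: firefly luciferase from ISG56 promoter only with Renilla not read in this screen; 0% = Sendai virus plus DMSO and 100% = medium plus DMSO without virus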). The following applies: HEK293 RL24 IRF3 luciferase reporter, at 10 µM, stronger effect = higher value. For orientation: In a reporter assay the amount or activity of a reporter protein is the signal.
A short description of test [8]: TLR3 IRF3 reporter activation blockers – cell-based, poly I:C stimulus, luciferase, 10K MLSCN set, primary screen (AID 602277;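 active = inhibition of the reporter signal at or above 50%; inactive = inhibition below 50%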). The following applies: HEK293-TLR3 RL24 IRF3 luciferase reporter, at 10 µM, stronger effect = higher value.

Active and inactive are the calls of the source.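 The calls were made as follows, unless noted: active = fluorescence slope higher than the sample average by over 3 SD (cut at about -0.22 in these data, passing the limit was not always enough); inactive = the rest.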

The record followed here is PubChem BioAssay.

Sequence of Voltage-gated potassium channel subunit beta-2 (Rattus norvegicus) (P62483 whole entry, looked up): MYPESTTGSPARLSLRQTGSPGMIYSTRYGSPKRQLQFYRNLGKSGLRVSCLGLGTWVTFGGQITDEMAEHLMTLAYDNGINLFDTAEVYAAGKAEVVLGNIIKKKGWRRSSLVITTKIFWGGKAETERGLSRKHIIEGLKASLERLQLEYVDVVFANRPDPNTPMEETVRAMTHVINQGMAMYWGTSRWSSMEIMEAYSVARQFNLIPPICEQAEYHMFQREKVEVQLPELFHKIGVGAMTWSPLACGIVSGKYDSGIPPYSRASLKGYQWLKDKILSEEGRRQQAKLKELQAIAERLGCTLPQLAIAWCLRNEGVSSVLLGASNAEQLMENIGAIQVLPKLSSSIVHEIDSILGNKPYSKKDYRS
Sequence of Alpha-2C adrenergic receptor (Homo sapiens) (P18825 whole entry, looked up): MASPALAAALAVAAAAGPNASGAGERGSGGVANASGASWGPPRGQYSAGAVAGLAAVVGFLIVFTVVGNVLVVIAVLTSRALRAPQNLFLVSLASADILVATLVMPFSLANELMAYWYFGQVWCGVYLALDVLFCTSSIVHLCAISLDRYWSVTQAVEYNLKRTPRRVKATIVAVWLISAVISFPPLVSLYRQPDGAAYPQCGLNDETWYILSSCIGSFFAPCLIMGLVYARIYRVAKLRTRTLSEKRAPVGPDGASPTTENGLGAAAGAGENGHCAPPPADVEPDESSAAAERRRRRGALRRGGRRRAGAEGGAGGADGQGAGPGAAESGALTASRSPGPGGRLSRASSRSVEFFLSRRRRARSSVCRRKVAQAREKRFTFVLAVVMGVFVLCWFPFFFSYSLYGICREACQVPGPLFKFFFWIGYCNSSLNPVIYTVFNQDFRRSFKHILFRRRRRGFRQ

Consider `O=C(OC1CCOC1=O)c1ccc2ccccc2n1` (centres undefined), for which the cell count in test [1] amounted to 633. The inhibition in test [1] is 4.2% (inactive); in test [3], 38.1% (inactive); in test [7], 20.6% (inactive); in test [8] it was 29.1% (inactive). Further, in test [2], the inhibition of aggregation is -0.9% (inactive). For the same compound, the nuclei count came to 100% in test [2] and 76% in test [3]. The fluorescence slope in test [4] was -0.324 (inactive). Moreover, the NADPH fluorescence slope in test [5] was 2.9e-05 (inactive). For the same compound, the slope in test [6] was 0.00579 (inactive).

On to `Cc1nnc(NC(=O)c2ccccc2F)s1`, for which, in test [1], the cell count worked out at 421. Also, the inhibition in test [1] was 6% (inactive); in test [3] it was 6.9% (inactive); in test [7], -6.19% (inactive); in test [8], -17.6% (inactive). Further, the inhibition of aggregation in test [2] is 14.2% (inactive). In addition, the nuclei count in test [2] was determined as 103%; in test [3], 125%. Further, in test [4], the fluorescence slope was -0.614 (inactive). Also, the NADPH fluorescence slope in test [5] is 5.1e-06 (inactive). Besides, in test [6], the slope is 0.00652 (inactive).

Consider `Nc1nc2n(n1)C(c1cccc(Cl)c1)CC(c1ccc(F)cc1)N2` (centres undefined), for which the cell count in test [1] stood at 678. The inhibition is -12.4% (inactive) in test [1], -13.6% (inactive) in test [3], 11.8% (inactive) in test [7] and 25.8% (inactive) in test [8]. In addition, in test [2], the inhibition of aggregation was -13.4% (inactive). Also, the nuclei count was 100% in test [2] and 106% in test [3]. Moreover, in test [4], the fluorescence slope was -0.42 (inactive). Moreover, the NADPH fluorescence slope in test [5] is -3.8e-05 (inactive). The slope in test [6] was 0.00636 (inactive).

For `O=C(NCC1CCCO1)c1ccc(N2CCCCC2)nc1` (centres undefined), in test [1], the cell count came out at 684. Moreover, the inhibition in test [1] was -11.2% (inactive); in test [3], -30.2% (inactive); in test [7] it was -7.44% (inactive); in test [8] it was -103% (inactive). Moreover, the inhibition of aggregation in test [2] was 1.5% (inactive). Also, the values for the nuclei count in test [2] and in test [3] were 99.7% and 107%, respectively. For the same compound, the fluorescence slope in test [4] was -0.314 (inactive). Moreover, the NADPH fluorescence slope in test [5] was 2.7e-06 (inactive). Moreover, the slope in test [6] was 0.00663 (inactive).

In the case of `COc1ccccc1C1/C(=C(/O)c2ccccc2)C(=O)C(=O)N1CC(C)C` (centres undefined), the cell count in test [1] stood at 430. For the same compound, the inhibition in test [1] was -3.3% (inactive); in test [3], -43.1% (inactive); in test [7] it was 11.4% (inactive); in test [8], 20.6% (inactive). Moreover, the inhibition of aggregation in test [2] was -2% (inactive). In addition, the nuclei count was 112% in test [2] and 124% in test [3]. Moreover, the fluorescence slope in test [4] was -0.629 (inactive). In addition, the NADPH fluorescence slope in test [5] was -2.2e-05 (inactive). In addition, the slope in test [6] was 0.00652 (inactive).

With `Cc1sc2nc(SCc3nc4ccccc4[nH]3)n(Cc3ccco3)c(=O)c2c1C`, the cell count in test [1] was 585. Further, the inhibition in test [1] is -2.2% (inactive); in test [3], 8.2% (inactive); in test [7], 0.73% (inactive); in test [8], -54.9% (inactive). Moreover, the inhibition of aggregation in test [2] is 17.5% (inactive). In addition, the nuclei count in test [2] was 91.4%; in test [3], 97.3%. Besides, the fluorescence slope in test [4] is -0.59 (inactive). Further, the NADPH fluorescence slope in test [5] is -2e-05 (inactive). Also, the slope in test [6] was 0.00556 (inactive).

Take `C=C(C)COc1ccc(-c2nc(N)ncc2-c2ccc(OC)cc2)c(O)c1`: the cell count in test [1] was 278. The inhibition in test [1] is -9.5% (inactive); in test [3], -120% (inactive); in test [7], 5.72% (inactive); in test [8], 27.1% (inactive). For the same compound, in test [2], the inhibition of aggregation is 24.6% (inactive). The nuclei count in test [2] stood at 69.5%; in test [3] it was 111%. Further, the fluorescence slope in test [4] is -0.433 (inactive). Also, the NADPH fluorescence slope in test [5] was -2.4e-05 (inactive). Further, the slope in test [6] is 0.00614 (inactive).

In the case of `COc1cc(Nc2cc(C)nc3ncnn23)cc(OC)c1OC`, the cell count in test [1] is 649. Also, the inhibition in test [1] was -6.3% (inactive); in test [3] it was -23.8% (inactive); in test [7], 1.55% (inactive); in test [8], 31.7% (inactive). The inhibition of aggregation in test [2] was -4.4% (inactive). Besides, the results for the nuclei count in test [2] and in test [3] were 109% and 112%, respectively. Further, the fluorescence slope in test [4] is -0.56 (inactive). Further, in test [5], the NADPH fluorescence slope was 1.9e-05 (inactive). In addition, the slope in test [6] is 0.0068 (inactive).

For the compound `O=C(C1CCN(c2nnc(-n3cccc3)s2)CC1)N1CCN(Cc2ccc3c(c2)OCO3)CC1`, the cell count in test [1] was determined as 707. For the same compound, the inhibition was -9.2% (inactive) in test [1], -56.3% (inactive) in test [3], -2.25% (inactive) in test [7] and -31.5% (inactive) in test [8]. In addition, the inhibition of aggregation in test [2] was -39.4% (inactive). Also, the nuclei count turned out to be 115% in test [2] and 113% in test [3]. In addition, in test [4], the fluorescence slope is -0.593 (inactive). Moreover, in test [5], the NADPH fluorescence slope was -2e-05 (inactive). The slope in test [6] is 0.00596 (inactive).

Turning to `CCc1cccc(NC(=O)CN(C)S(=O)(=O)c2cccc3nsnc23)c1`, in test [1], the cell count amounted to 337. Also, the inhibition in test [1] was -6.3% (inactive); in test [3] it was -68.8% (inactive); in test [7], 10.2% (inactive); in test [8], 8.03% (inactive). Moreover, the inhibition of aggregation in test [2] was 7.8% (inactive). Also, the nuclei count in test [2] turned out to be 94%; in test [3], 120%. Also, in test [4], the fluorescence slope was -0.35 (inactive). Moreover, in test [5], the NADPH fluorescence slope was -6.7e-05 (inactive). Moreover, the slope in test [6] was 0.0056 (inactive).

With `CC1(C)OC(=O)N(c2cccnc2)C1(C)O` (centres undefined), the cell count in test [1] is 597. Also, the inhibition in test [1] was 8.1% (inactive); in test [3], 41.8% (inactive); in test [7] it was 13.3% (inactive); in test [8], 19.9% (inactive). Further, the inhibition of aggregation in test [2] is -2.8% (inactive). Moreover, the nuclei count in test [2] amounted to 101%; in test [3], 104%. In test [4], the fluorescence slope was -0.401 (inactive). The NADPH fluorescence slope in test [5] is -2.3e-05 (inactive). Further, the slope in test [6] is 0.00628 (inactive).

Consider `O=C(c1cccnc1NCc1ccccc1)N1CCOCC1`, for which the cell count in test [1] came out at 616. Besides, the inhibition was -26.5% (inactive) in test [1], -53.4% (inactive) in test [3], -13.7% (inactive) in test [7] and -5.42% (inactive) in test [8]. Moreover, in test [2], the inhibition of aggregation was 5.4% (inactive). The nuclei count in test [2] turned out to be 114%; in test [3] it was 116%. Also, the fluorescence slope in test [4] was -0.613 (inactive). Also, in test [5], the NADPH fluorescence slope is 2e-05 (inactive). Also, in test [6], the slope is 0.00541 (inactive).

For the compound `O=C(NC1CCCCCC1)c1c(F)c(F)c(F)c(F)c1F`, in test [1], the cell count came to 448. Also, the inhibition was 1.8% (inactive) in test [1], 1.8% (inactive) in test [3], 1.12% (inactive) in test [7] and 12.3% (inactive) in test [8]. For the same compound, the inhibition of aggregation in test [2] is 3.9% (inactive). Further, the nuclei count in test [2] was 104%; in test [3], 118%. Also, the fluorescence slope in test [4] is -0.299 (inactive). Further, the NADPH fluorescence slope in test [5] is -1.4e-05 (inactive). Also, the slope in test [6] is 0.00585 (inactive).

For the compound `Cc1ccc2nc(NC(=O)Cn3cc4c(n3)CCCCC4)sc2c1`, the cell count in test [1] is 899. Further, the inhibition in test [1] was 0.5% (inactive); in test [3], -44.1% (inactive); in test [7], -7.98% (inactive); in test [8], -11.8% (inactive). In addition, the inhibition of aggregation in test [2] was 4% (inactive). For the same compound, the nuclei count is 100% in test [2] and 123% in test [3]. In test [4], the fluorescence slope was -0.581 (inactive). The NADPH fluorescence slope in test [5] is -1.2e-05 (inactive). Moreover, the slope in test [6] is 0.00613 (inactive).

Usually inhibition stands for the relative decrease from the control value, in per cent.
